Our source for the Potency values is PubChem BioAssay (NCATS).

Inconclusive results are not listed. A call without a number means that no potency is given here. Calls of active or inactive are those of the source. Calls come from the whole dose curve; as a rule, active = well fitted curve in the direction sought with a large enough effect; inconclusive = small, poorly fitted or top-dose-only effect, or another doubt; inactive = no such curve, though single readings can be large; an effect the other way counts as inactive or inconclusive.
Potency is the fitted concentration of half-maximal effect.

The first assay in a line: Cell Viability - LYMP2-004 (AID 966). Note: nearly all actives have a fitted effect of over 65% in size. Particulars: LYMP2-004 lymphoblastoid cell viability, qHTS; series mostly up to 92.2 µM. The method, boiled down:
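qHTS cytotoxicity: human lymphoblastoid line, 24 hr compound treatment, 37 C, complete medium. Viability read as cellular ATP via luciferase luminescence; tetraoctylammonium bromide served as positive control.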
A general note: qHTS replaces the single test concentration by a dilution series.
As for `CCNc1nc(Cl)nc(NC(C)C)n1`, the Potency result is “inactive”.

As to `ClC1=C(Cl)C2(Cl)C3C4CC(C5OC45)C3C1(Cl)C2(Cl)Cl` (stereo not given), the Potency was 20 µM (active).

Consider `ClC(Cl)=C(c1ccc(Cl)cc1)c1ccc(Cl)cc1`, for which the Potency entry was “inactive”.

As for `O=C(O)COc1ccc(Cl)cc1Cl`, the Potency result is “inactive”.

In the case of `C/C=C/c1ccc2c(c1)OCO2`, the Potency result is “inactive”.

Regarding `CNC(=O)O/N=C/C(C)(C)SC`, the Potency result is “inactive”.

For the molecule `c1ccc(N=Nc2ccccc2)cc1`, the Potency result is “inactive”.

The nature of a further assay: Cell Viability - LYMP2-005 (AID 967). As to conditions: LYMP2-005 lymphoblastoid cell viability; series mostly up to 92.2 µM. The method, boiled down: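 qHTS viability screen in LYMP2-005 cells: 24 h at 37 C with compound, ATP luminescence via CellTiter-Glo, AC50 from Hill curves.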
On to `CCNc1nc(Cl)nc(NC(C)C)n1`, for which the Potency result is “inactive”.

In the case of `ClC1=C(Cl)C2(Cl)C3C4CC(C5OC45)C3C1(Cl)C2(Cl)Cl` (stereo not given), the Potency is 20 µM (active).

Turning to `ClC(Cl)=C(c1ccc(Cl)cc1)c1ccc(Cl)cc1`, the Potency result was “inactive”.

Regarding `O=C(O)COc1ccc(Cl)cc1Cl`, the Potency result was “inactive”.

Turning to `COC(=O)NC(=S)Nc1ccccc1NC(=S)NC(=O)OC`, the Potency entry was “inactive”.

With `C/C=C/c1ccc2c(c1)OCO2`, the Potency result is “inactive”.

As to `COP(=S)(OC)Oc1ccc([N+](=O)[O-])cc1`, the Potency entry is “inactive”.

As to `C=CCc1ccc(OC)cc1`, the Potency result is “inactive”.

In the case of `CNC(=O)O/N=C/C(C)(C)SC`, the Potency entry was “inactive”.

For `c1ccc(N=Nc2ccccc2)cc1`, the Potency entry was “inactive”.

Another assay in a line: Cell Viability - LYMP2-009 (AID 968). Note: nearly all actives have a fitted effect of over 55% in size. Particulars: LYMP2-009 lymphoblastoid cell viability; series mostly up to 92.2 µM.
With `CCNc1nc(Cl)nc(NC(C)C)n1`, the Potency entry is “inactive”.

Regarding `ClC(Cl)=C(c1ccc(Cl)cc1)c1ccc(Cl)cc1`, the Potency result was “inactive”.

Consider `ClC1=C(Cl)C2(Cl)C3C4C=CC(C4)C3C1(Cl)C2(Cl)Cl` (stereo not given), for which the Potency result is “inactive”.

As to `O=C(O)COc1ccc(Cl)cc1Cl`, the Potency entry was “inactive”.

As to `COC(=O)NC(=S)Nc1ccccc1NC(=S)NC(=O)OC`, the Potency result was “inactive”.

As to `C/C=C/c1ccc2c(c1)OCO2`, the Potency entry was “inactive”.

Consider `COP(=S)(OC)Oc1ccc([N+](=O)[O-])cc1`, for which the Potency entry is “inactive”.

As for `O=S1OCC2C(CO1)C1(Cl)C(Cl)=C(Cl)C2(Cl)C1(Cl)Cl` (stereo not given), the Potency entry is “inactive”.

Regarding `C=CCc1ccc(OC)cc1`, the Potency result is “inactive”.

As to `ClC1=C(Cl)C2(Cl)C3C(Cl)C=CC3C1(Cl)C2(Cl)Cl` (stereo not given), the Potency entry is “inactive”.

Regarding `c1ccc(N=Nc2ccccc2)cc1`, the Potency result is “inactive”.

As to `CCc1cccc(CC)c1N(COC)C(=O)CCl`, the Potency was 50.1 µM (active).

Another assay is described as follows: Cell Viability - LYMP2-011 (AID 969). Note: nearly all actives have a fitted effect of over 60% in size. Particulars: LYMP2-011 lymphoblastoid cells viability; series mostly up to 92.2 µM. The procedure, abridged: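 In this qHTS cytotoxicity format, compounds are tested across concentrations on human lymphoblastoid cells in complete medium for 24 hours at 37 C. Viability is taken as cellular ATP measured by luciferase luminescence.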
Consider `CCNc1nc(Cl)nc(NC(C)C)n1`, for which the Potency entry was “inactive”.

With `ClC1=C(Cl)C2(Cl)C3C4CC(C5OC45)C3C1(Cl)C2(Cl)Cl` (stereo not given), the Potency is 39.8 µM (active).

Turning to `CCOCN(C(=O)CCl)c1c(C)cccc1CC`, the Potency was 50.1 µM (active).

On to `ClC(Cl)=C(c1ccc(Cl)cc1)c1ccc(Cl)cc1`, for which the Potency result is “inactive”.

Turning to `O=C(O)COc1ccc(Cl)cc1Cl`, the Potency result was “inactive”.

Take `COC(=O)NC(=S)Nc1ccccc1NC(=S)NC(=O)OC`: the Potency result was “inactive”.

With `C/C=C/c1ccc2c(c1)OCO2`, the Potency entry was “inactive”.

With `COP(=S)(OC)Oc1ccc([N+](=O)[O-])cc1`, the Potency result is “inactive”.

On to `O=S1OCC2C(CO1)C1(Cl)C(Cl)=C(Cl)C2(Cl)C1(Cl)Cl` (stereo not given), for which the Potency entry is “inactive”.

With `C=CCc1ccc(OC)cc1`, the Potency entry was “inactive”.

`CNC(=O)O/N=C/C(C)(C)SC`: the Potency entry is “inactive”.
